Experimental data reported in PubChem BioAssay (Tox21).
Inconclusive results are not listed. Activity calls are given as the source filed them. Calls follow the shape of the full dose curve.

Assay: qHTS assay for small molecule agonists of the p53 signaling pathway - cell viability (AID 651633); also: nearly all actives have a fitted effect of over 30% in size;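 as to activity change, negative = cytotoxicity: p53RE-bla HCT reporter cells with a stable beta-lactamase p53 reporter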
Conditions: p53RE-bla HCT-116 viability, ATP luminescence, 16 h; series mostly up to 83.3 µM; activity change, negative = cytotoxicity: at the top concentration
Procedure, shortened: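 p53RE-bla cells, seeded at 4,000 per well and rested 5 h at 37 C/5% CO2, received compounds in DMSO for 16 h at 37 C. CellTiter-Glo was then added, and luminescence was read after 30 min at room temperature to gauge cytotoxicity.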
% is scaled to controls: 0 for no effect and ±100 for the full control effect; potency is read from the fitted curve at half-maximal effect.

| SMILES | activity change, negative = cytotoxicity | Potency |
| --- | --- | --- |
| COc1ccc(N)c([N+](=O)[O-])c1 | 6.45% (inactive) |  |
| Cc1ccc2c(c1[N+](=O)[O-])C(=O)c1ccccc1C2=O | 15.1% (inactive) |  |
| CC(=O)N[C@@H](Cc1ccc(O)cc1)C(=O)O | -12.6% (inactive) |  |
| Cc1cn([C@H]2C[C@H](F)[C@@H](CO)O2)c(=O)[nH]c1=O | 10.2% (inactive) |  |
| C1=CCC2CC=CC2C1 (stereo not given) | 6.26% (inactive) |  |
| c1ccc(CNc2ncnc3c2ncn3C2CCCCO2)cc1 (stereo not given) | 2.21% (inactive) |  |
| CCCCCc1ccco1 |  | 39.8 µM (active) |
| CCCCC(CC)COS(=O)(=O)O (stereo not given) |  | inactive |
| CC1CCCO1 (stereo not given) | -8.11% (inactive) |  |
| c1ccc(CCCc2ccncc2)cc1 | -15.3% (inactive) |  |
| CC(C)(C(=O)c1cccnc1)c1cccnc1 | 8.19% [at 39.1 µM] (inactive) |  |
| SCCc1cnccn1 | -14.3% (inactive) |  |
| O=C1NC(=O)c2cccc3cccc1c23 | -5.52% (inactive) |  |
| CC1CCCC(=O)C1=O (stereo not given) | 21.1% (inactive) |  |
| CCC1CCC(CCC(=O)O)C1 (stereo not given) | 6.53% [at 95.3 µM] (inactive) |  |
| BrC(Br)C(Br)Br | 7.22% (inactive) |  |
| O=c1[nH]c2cc(C(F)(F)F)c(N3CCOCC3)cc2n(CP(=O)(O)O)c1=O | 9.54% (inactive) |  |
| O=C(O)CN1C(=O)c2cccc3cccc(c23)C1=O | 19% (inactive) |  |
| CCCCCC | 3.23% (inactive) |  |
| O=C(O)c1cccc(C[C@@H]2COc3ccc(OCc4nc5cc(F)ccc5s4)cc3[C@@H]2O)c1 | -7.37% (inactive) |  |
| COC(OC)OC | 17.1% (inactive) |  |
| O=C(O)CCC(=O)OC[C@@H](NC(=O)C(Cl)Cl)[C@H](O)c1ccc([N+](=O)[O-])cc1 | -6.36% (inactive) |  |
| CC(O)Cn1cnc2c1c(=O)n(C)c(=O)n2C (stereo not given) | -7.82% [at 39.1 µM] (inactive) |  |
| CCCOC(=O)c1c(Cl)c(Cl)c(Cl)c(Cl)c1C(=O)OCCC | 47.1% (inactive) |  |

Assay: qHTS assay for small molecules that induce genotoxicity in human embryonic kidney cells expressing luciferase-tagged ATAD5 - cell viability (AID 651634); also: nearly all actives have a fitted effect of over 25% in size
Conditions: HEK293T ATAD5-luc cells viability, CellTiter-Fluor, 15.5 h; series mostly up to 83.3 µM; activity, negative = cytotoxicity: at the top concentration
Procedure, shortened: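 HEK293T ATAD5-luc cells, 2,000/well; compound 15.5 hr, 37C/5% CO2; CellTiter-Fluor 30 min, 37C; fluorescence read.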

| SMILES | activity, negative = cytotoxicity | Potency |
| --- | --- | --- |
| N[C@@H](Cc1cc(I)c(O)c(I)c1)C(=O)O | -9.53% (inactive) |  |
| CCCCCCCC/C=C\CCCCCCCC(=O)OCCO | 16.1% [at 95.3 µM] (inactive) |  |
| COc1ccc(CCN(C)CCCN2CCc3cc(OC)c(OC)cc3CC2=O)cc1OC | 4.45% (inactive) |  |
| CC(C)(C)C1(CCc2ccc(Cl)cc2)CO1 (stereo not given) | 14.4% (inactive) |  |
| CC(=O)C(C)=O | -5.6% [at 95.3 µM] (inactive) |  |
| O=C(O)c1ccc(O)cc1O | -9.98% [at 95.3 µM] (inactive) |  |
| COC1CCC=CO1 (stereo not given) | 10.1% [at 95.3 µM] (inactive) |  |
| CCN(CC)CCOC(=O)C(c1ccccc1)c1ccccc1 | 15.8% (inactive) |  |
| Cc1cccc2sc(N)nc12 | 16.4% [at 95.3 µM] (inactive) |  |
| CC(=O)OCC(=O)[C@@]1(OC(C)=O)[C@@H](C)C[C@H]2[C@@H]3C[C@H](F)C4=CC(=O)C=C[C@]4(C)[C@@]3(F)[C@@H](O)C[C@@]21C | -22.7% (inactive) |  |
| COc1ccc(C(=O)NCc2ccc(OCCN(C)C)cc2)cc1OC | 21% (inactive) |  |
| CC[C@@H](CO)NCCN[C@@H](CC)CO | -5.46% [at 39.1 µM] (inactive) |  |
| Cc1ccc2c(c1[N+](=O)[O-])C(=O)c1ccccc1C2=O | -9.55% (inactive) |  |
| CC(=O)N[C@@H](Cc1ccc(O)cc1)C(=O)O | 13.1% (inactive) |  |
| Cc1cn([C@H]2C[C@H](F)[C@@H](CO)O2)c(=O)[nH]c1=O | 9.34% (inactive) |  |
| C1=CCC2CC=CC2C1 (stereo not given) | 13.2% (inactive) |  |
| c1ccc(CNc2ncnc3c2ncn3C2CCCCO2)cc1 (stereo not given) | -11.4% (inactive) |  |
| CCCCCc1ccco1 | -7.98% (inactive) |  |

| SMILES | activity, negative = cytotoxicity | Potency |
| --- | --- | --- |
| CCCCC(CC)COS(=O)(=O)O (stereo not given) |  | inactive |
| CC1CCCO1 (stereo not given) | -1.7% (inactive) |  |
| c1ccc(CCCc2ccncc2)cc1 | 9.11% (inactive) |  |
| CC(C)(C(=O)c1cccnc1)c1cccnc1 | -4.02% [at 39.1 µM] (inactive) |  |
| SCCc1cnccn1 | 6.42% (inactive) |  |
| O=C1NC(=O)c2cccc3cccc1c23 | 15% (inactive) |  |
| CC1CCCC(=O)C1=O (stereo not given) | 6.93% (inactive) |  |
| CCC1CCC(CCC(=O)O)C1 (stereo not given) | -10.7% [at 95.3 µM] (inactive) |  |
| BrC(Br)C(Br)Br | 11.6% (inactive) |  |
| O=c1[nH]c2cc(C(F)(F)F)c(N3CCOCC3)cc2n(CP(=O)(O)O)c1=O | 7.25% (inactive) |  |
| Cc1c(C2(c3cc(Br)c(O)c(Br)c3C)OS(=O)(=O)c3ccccc32)cc(Br)c(O)c1Br |  | 8.38 µM (active) |
| O=C(O)CN1C(=O)c2cccc3cccc(c23)C1=O | 15.9% (inactive) |  |
| CCCCCC | 12.5% (inactive) |  |
| O=C(O)c1cccc(C[C@@H]2COc3ccc(OCc4nc5cc(F)ccc5s4)cc3[C@@H]2O)c1 | 17.8% (inactive) |  |
| COC(OC)OC | 13.4% (inactive) |  |
| O=C(O)CCC(=O)OC[C@@H](NC(=O)C(Cl)Cl)[C@H](O)c1ccc([N+](=O)[O-])cc1 | -3.39% (inactive) |  |
| CC(O)Cn1cnc2c1c(=O)n(C)c(=O)n2C (stereo not given) | -4.62% [at 39.1 µM] (inactive) |  |
| CCCOC(=O)c1c(Cl)c(Cl)c(Cl)c(Cl)c1C(=O)OCCC | 21% (inactive) |  |
